# D1 ag: agonists of human D1 dopamine receptor; HEK293 T-REx D1 cells, calcium flux, agonist mode; activation, % at 2 µM; 360,000 compounds, 1% hits; AID 504660; also: 0% is about no effect
# Target sequence (P21728 whole entry, looked up): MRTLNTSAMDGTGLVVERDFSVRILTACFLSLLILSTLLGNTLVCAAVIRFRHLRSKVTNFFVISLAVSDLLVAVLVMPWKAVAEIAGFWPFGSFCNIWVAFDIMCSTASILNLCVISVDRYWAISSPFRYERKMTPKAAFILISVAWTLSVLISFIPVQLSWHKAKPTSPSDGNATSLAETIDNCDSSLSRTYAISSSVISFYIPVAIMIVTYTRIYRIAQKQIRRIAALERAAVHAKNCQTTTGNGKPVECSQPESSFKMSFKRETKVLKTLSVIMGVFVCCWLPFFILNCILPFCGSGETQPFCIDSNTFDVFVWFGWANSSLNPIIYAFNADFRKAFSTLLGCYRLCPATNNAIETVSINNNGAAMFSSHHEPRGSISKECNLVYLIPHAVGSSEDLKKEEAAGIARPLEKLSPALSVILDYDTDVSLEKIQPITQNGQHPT
#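 Tetracycline-induced HEK293 TREx D1 cells, force-coupled to calcium signalling, were dye-loaded with a no-wash calcium kit. Compound was pin-added after a 10 s baseline. Fluorescence was read kinetically at 1 cycle/s for 180 s, with calcium rises flagged as agonism.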
# Glioma ERSR ind: inducers of ER stress response in human glioma cells; U87-MG GRP78 promoter luciferase reporter, 16 h; Potency, µM, for inactives: at the top dose activation, actives largely listed as activators; 420,000 compounds, 0.02% hits; active = well fitted activation curve with a large enough effect; inconclusive = small, poorly fitted or top-dose-only effect; inactive = no such curve, though single readings can be large or run the other way; also: potency is read from the fitted curve at half-maximal effect; series mostly up to about 76 µM; % of control where 0% means no effect; nearly all actives have a fitted effect of over 35% in size
#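 ERSR induction read as luciferase luminescence (Bright-Glo, 10 min at room temperature) in stably transfected human U87-MG glioma cells exposed to compounds for 16 h, using GRP78 as sensor.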
# TRHR PAM: allosteric enhancers of human TRH receptor | P34981 | TRHR cells, fluo-8 calcium fluorescence, EC20 TRH enhancement | enhancement, % at 2 µM | 360,000 compounds, 0.66% hits; in the data active = enhancement above about 30%; also: 0% is about no effect
#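 Enhancer read-out: after compound pinning and an initial kinetic agonist-mode read, an EC20 of TRH (10 nM final) was injected and fluo-8 calcium signal (Ex 480/Em 530) followed at 1 s/cycle for 100 cycles in TRHR-expressing cells.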
# TRHR agonist: TRH receptor (human) agonism; P34981; TRHR cells, calcium flux fluo-8, FDSS agonist mode; activation, % at 2 µM; 360,000 compounds, 0.18% hits; also: 0% is about no effect
#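 Read-out: compound-evoked intracellular calcium rise in TRHR cells, fluo-8 dye, kinetic FDSS fluorescence at 1 s/cycle following a 10-cycle baseline. Cells cultured overnight before dye loading (30 min–1.5 h, RT).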
# D1 potentiator: human D1 dopamine receptor positive modulation. P21728. HEK293 TREx D1 cells, calcium flux, dopamine EC20 potentiation. potentiation, % at 10 µM. 360,000 compounds, 0.036% hits. AID 504651; in the data active = potentiation above about 30%; also: 0% is about no effect
# D1 antagonist: human D1 dopamine receptor antagonism | P21728 | HEK293 TREx D1 cells, calcium flux, dopamine EC80; active compounds read low | 360,000 compounds, 3.2% hits | activity change, negative = inhibition, % at 10 µM; in the data active = activity change below about -30%; also: % is scaled to controls: 0 for no effect and ±100 for the full control effect
#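 Tetracycline-induced HEK293 Trex D1 cells, force-coupled to calcium, dye-loaded; compounds added and read 180 s, then EC80 dopamine added and calcium flux tracked kinetically another 180 s.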
# * = called active by the depositor; ? = inconclusive; · = no result shown. Only some compounds are listed: those with a hit (about 4% of all), similar ones and a draw of the others. Rule as the data show it, unless noted: active = activation above about 30%; inactive = the rest.
SMILES,D1 ag,Glioma ERSR ind,TRHR PAM,TRHR agonist,D1 potentiator,D1 antagonist
CCN(CC)c1ccc(NC(=O)c2ccc3c(c2)OCO3)c(C)c1,4,2%,-3,0,-6,-41*
CN1CCN(CCCOc2ccc(-c3ccccc3)cc2)CC1,18,-2%,-3,1,-1,-33*
COc1cccc(-n2nnc(S(=O)(=O)c3ccc(C)cc3)c2N)c1,14,-6%,3,3,1,-36*
O=C(c1ccc(CS(=O)(=O)c2ccc(Br)cc2)o1)N1CCCCCC1,33*,-2%,-4,3,·,-24
Cc1ccc(-c2cc(-c3n[nH]c(=S)n3C)c3ccccc3n2)cc1,1,2%,-25,0,-5,-37*
Nc1ccc(-c2nc3ncccc3o2)cc1,-1,-3%,2,0,-6,-34*
CO/N=C/C=C1/N(C)c2ccccc2C1(C)C,-3,1%,-2,-2,4,-7
Cc1cc(NC(=O)CSc2nnnn2-c2ccccc2F)no1,0,-1%,-1,0,3,5
CC(=O)c1ccc(NC(=S)NNC(=O)c2ccccc2[N+](=O)[O-])cc1,-2,5%,0,0,-1,·
Cc1cn2c(=O)cc(COC(=O)COc3ccccc3C)nc2s1,13,-1%,-3,0,-9,-30*
O=C(NC(=S)Nc1ccc(N2CCCC2)cc1)c1ccccc1[N+](=O)[O-],0,0%,11,0,-2,-72*
CN(Cc1cn(C)nc1-c1ccccc1F)Cc1nccn1C,2,-4%,1,4,-3,-7
Cc1ccn2c(Cc3ccccc3)c(-c3ccccc3)nc2c1,·,-1%,·,·,·,·
Cc1c(NC(=O)/C(C#N)=C/c2ccc(-c3ccc(Cl)c(Cl)c3)o2)c(=O)n(-c2ccccc2)n1C,0,-3%,7,-1,-12,-22
O=Cc1c(NCc2ccccc2)c2ccccc2[nH]c1=O,3,-2%,-8,0,-1,6
C=CCn1c(NC(=O)c2ccc(Br)o2)c(S(=O)(=O)c2ccccc2)c2nc3ccccc3nc21,10,0%,8,0,-8,-2
CCN(CC)S(=O)(=O)c1ccc(NC2CCN(Cc3ccccc3)CC2)nc1,34*,-4%,4,0,-9,-38*
Cc1cc(C)c(C(=O)COC(=O)C2CC3CCCC(C2)C3=O)c(C)c1 (configuration not stated),14,-3%,4,-1,0,-5
Cc1ccc(S(=O)(=O)N2CCOCC2)cc1NC(=O)C1=NN(c2ccccc2)C(=O)CC1,2,-4%,-6,0,-4,2
COc1ccccc1-c1ccc(/C=C2/C=C(C)OC2=O)o1,4,0%,6,5,-18,-20
Cc1ccc(CCNC(=O)CN(C)S(=O)(=O)c2ccc3c(c2)c(=O)n(C)c(=O)n3C)cc1,1,-5%,40*,0,-7,-15
COc1ccc(NC(=O)C2CCN(S(=O)(=O)c3ccc(N4CCCC4=O)cc3)CC2)c(OC)c1,0,-6%,-1,0,3,-16
COC(=O)C(C(=O)OC)C(C(=O)OC)C(C(=O)OC)C(=O)OC,1,-6%,-1,0,4,3
O=C(NCCc1csc(-c2ccccc2)n1)c1ccco1,0,?,2,0,-8,-30*
COC(=O)C1=C(C)N(C2CCCCC2)C(=O)/C1=C\c1cccs1,1,-2%,40*,0,13,6
SMILES,D1 ag,Glioma ERSR ind,TRHR PAM,TRHR agonist,D1 potentiator,D1 antagonist
COC(=O)c1ccc2nc(-c3ccc(F)cc3)c(Cc3ccccc3)n2c1,·,3%,·,·,·,·
CCN1C=CC2=C(C#N)C(N)C(C#N)(C#N)C(c3ccccc3C(F)(F)F)C2C1 (configuration not stated),34*,3%,-1,7,-6,12
COc1cc(/C=N/NC(=S)NC2CC3CCC2C3)ccc1O (configuration not stated),1,12%,18,0,-2,-1
NC(=O)CS(=O)(=O)c1nc2ccccc2n1CC(=O)N1CCCCC1,2,-1%,3,1,-8,-13
COc1ccc(Nc2c(C)cccc2C)cc1,3,1%,-3,0,-17,-38*
Cc1cc(C)nc(/N=C(\N)Nc2ccc(OCc3ccccc3)cc2)n1,102*,7%,-3,50*,1,-38*
CCCNC(=S)N1CCC(C(=O)c2ccc3c(c2)OCCO3)CC1,15,1%,-5,0,-9,-34*
COc1cc(CC(=O)OCC(=O)NCC(C)C)cc(OC)c1OC,9,0%,-1,2,-3,-33*
CSc1nc(N)c(C#N)c(-c2ccc(Cl)cc2)c1C#N,9,-5%,0,2,-11,-32*
C#CCN(C[C@@H]1[C@@H](OC(=O)NCc2ccco2)[C@@H](OC(=O)NCc2ccco2)Cn2c(=O)n(CCCCCC)c(=O)n21)S(=O)(=O)c1ccc(C)cc1,·,-8%,·,·,·,·
Cc1cccc(CNc2cc(-c3ccoc3)ncn2)c1,·,-1%,·,·,·,·
COc1ccccc1NS(=O)(=O)c1cc(C(=O)NCCCN2CCCC2=O)ccc1C,·,-3%,·,·,·,·
O=[N+]([O-])c1ccc(N2CCOCC2)cc1O,6,0%,-7,0,-7,0
Cc1ccccc1CC(=O)NC1CCCCCC1,-2,-3%,-2,0,-3,5
CSc1cccc(N2CC(C(=O)Nc3ccccc3N3CCCC3)CC2=O)c1 (configuration not stated),1,-2%,-8,-1,-8,-32*
C[C@@H](C(=O)Nc1cccc(S(=O)(=O)N2CCOCC2)c1)N1C(=O)C2CC=CCC2C1=O (some centres not stated),-1,-3%,2,0,4,51
C=CCn1c(COc2ccccc2F)nnc1SCC(=O)c1c[nH]c2ccccc12,5,-5%,13,0,-5,-35*
